Assay results taken from the supplement of paper PMC4022240.
± gives the standard deviation.

Experiments:
Assay in all cases: peptide microarray binding signal (635 nm), min-max normalized on array (fraction of array maximum); higher = stronger binding
[1] = molecular target: T1, HaloTag-ATRX ADD domain (163-292)
T1 chain: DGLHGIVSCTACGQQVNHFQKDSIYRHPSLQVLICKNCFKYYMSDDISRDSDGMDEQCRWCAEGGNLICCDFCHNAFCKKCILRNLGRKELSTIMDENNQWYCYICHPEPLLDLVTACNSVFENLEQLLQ
Outline: (§1)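 For each library, binding signal was taken as the triplicate-spot mean intensity and then min-max scaled. Spots of histone 13-mer peptide–cellulose conjugates on nitrocellulose, printed in triplicate with a Cy3 tracer, were probed for 1 h at 4°C with either biotin-labelled HaloTag reader fusions (10 nM to 1 μM) and streptavidin-Alexa Fluor 647 or rabbit histone antibodies (1:10,000 to 1:2,000) and anti-rabbit Alexa 647. Readout at 635 nm came from an Axon GenePix 4000B.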

[2] = molecular target: HaloTag-ING2 PHD (mouse Ing2 200-280)
Outline: as §1

[3] = molecular target: anti-H3K4me3 antibody ab8580
Outline: as §1

[4] = molecular target: anti-H3K9me3 antibody ab8898
Outline: as §1

[5] = peptide region: H4 8-19, peptide modifications: H4K16ac H4R17cit, binder concentration: 1:2,000 dilution
[6] = peptide region: H4 8-19, peptide modifications: H4K8ac, binder concentration: 1:2,000 dilution
[7] = peptide region: H4 8-19, peptide modifications: H4K8ac, binder concentration: 1:10,000 dilution
[8] = peptide region: H4 1-13, peptide modifications: H4S1ph H4R3me2s, binder concentration: 1:2,000 dilution
[9] = peptide region: H4 1-13, peptide modifications: H4S1ph H4R3me2s, binder concentration: 1:10,000 dilution
[10] = peptide region: H4 8-19, peptide modifications: H4K16ac H4R17me1, binder concentration: 1:2,000 dilution
[11] = peptide region: H4 8-19, peptide modifications: H4K16ac, binder concentration: 1:2,000 dilution
[12] = peptide region: H4 8-19, peptide modifications: H4K16ac, binder concentration: 1:10,000 dilution
[13] = peptide region: H4 1-13, peptide modifications: H4S1ph H4R3me2a, binder concentration: 1:2,000 dilution
[14] = peptide region: H4 1-13, peptide modifications: H4S1ph H4R3me2a, binder concentration: 1:10,000 dilution

KGLGKGGAKRHRK [H4 8-19 K G L G K G G A Kac Rcit H R K]
peptide microarray binding signal ([1]; peptide region: H4 8-19, peptide modifications: H4K16ac H4R17cit, binder concentration: 500 nM): 0.000476 ± 1.3e-05 | peptide microarray binding signal ([2]; peptide region: H4 8-19, peptide modifications: H4K16ac H4R17cit, binder concentration: 100 nM): 7.09e-05 ± 1.5e-06 | peptide microarray binding signal [3, 5]: 3.78e-05 ± 4.3e-07 | peptide microarray binding signal [4, 5]: 0

KGLGKGGAKRHRK [H4 8-19 Kac G L G K G G A K R H R K]
peptide microarray binding signal ([1]; peptide region: H4 8-19, peptide modifications: H4K8ac, binder concentration: 50 nM): 0.00652 ± 0.00063 | peptide microarray binding signal ([1]; peptide region: H4 8-19, peptide modifications: H4K8ac, binder concentration: 500 nM): 0.0191 ± 0.0048 | peptide microarray binding signal ([2]; peptide region: H4 8-19, peptide modifications: H4K8ac, binder concentration: 10 nM): 0.004 ± 0.00025 | peptide microarray binding signal ([2]; peptide region: H4 8-19, peptide modifications: H4K8ac, binder concentration: 100 nM): 0.0126 ± 0.0039 | peptide microarray binding signal [3, 6]: 0.000849 ± 0.00016 | peptide microarray binding signal [3, 7]: 0.001712 ± 1.6e-05 | peptide microarray binding signal [4, 6]: 0.000876 ± 7e-05 | peptide microarray binding signal [4, 7]: 0.00121 ± 2.4e-05

SGRGKGGKGLGKG [H4 1-13 Sph G Rme2s G K G G K G L G K G]
peptide microarray binding signal ([1]; peptide region: H4 1-13, peptide modifications: H4S1ph H4R3me2s, binder concentration: 50 nM): 0.0052 ± 0.0008 | peptide microarray binding signal ([1]; peptide region: H4 1-13, peptide modifications: H4S1ph H4R3me2s, binder concentration: 500 nM): 0.00852 ± 0.00024 | peptide microarray binding signal ([2]; peptide region: H4 1-13, peptide modifications: H4S1ph H4R3me2s, binder concentration: 10 nM): 0.00346 ± 0.00014 | peptide microarray binding signal ([2]; peptide region: H4 1-13, peptide modifications: H4S1ph H4R3me2s, binder concentration: 100 nM): 0.00865 ± 0.00015 | peptide microarray binding signal [3, 8]: 0.00119 ± 0.0001 | peptide microarray binding signal [3, 9]: 0.0012 ± 1.2e-05 | peptide microarray binding signal [4, 8]: 0.000408 ± 1.8e-05 | peptide microarray binding signal [4, 9]: 0.000923 ± 9.6e-06

KGLGKGGAKRHRK [H4 8-19 K G L G K G G A Kac Rme H R K]
peptide microarray binding signal ([1]; peptide region: H4 8-19, peptide modifications: H4K16ac H4R17me1, binder concentration: 500 nM): 0.000143 ± 2.7e-06 | peptide microarray binding signal ([2]; peptide region: H4 8-19, peptide modifications: H4K16ac H4R17me1, binder concentration: 100 nM): 0.000425 ± 4.9e-06 | peptide microarray binding signal [3, 10]: 7.55e-05 ± 8.5e-07 | peptide microarray binding signal [4, 10]: 3.02e-05 ± 3.4e-07

KGLGKGGAKRHRK [H4 8-19 K G L G K G G A Kac R H R K]
peptide microarray binding signal ([1]; peptide region: H4 8-19, peptide modifications: H4K16ac, binder concentration: 50 nM): 0.00483 ± 0.00015 | peptide microarray binding signal ([1]; peptide region: H4 8-19, peptide modifications: H4K16ac, binder concentration: 500 nM): 0.0126 ± 0.00055 | peptide microarray binding signal ([2]; peptide region: H4 8-19, peptide modifications: H4K16ac, binder concentration: 10 nM): 0.00388 ± 8.9e-05 | peptide microarray binding signal ([2]; peptide region: H4 8-19, peptide modifications: H4K16ac, binder concentration: 100 nM): 0.0106 ± 0.0026 | peptide microarray binding signal [3, 11]: 0.00238 ± 0.00047 | peptide microarray binding signal [3, 12]: 0.002 ± 4.9e-05 | peptide microarray binding signal [4, 11]: 0.00181 ± 6e-05 | peptide microarray binding signal [4, 12]: 0.00127 ± 3.4e-05

SGRGKGGKGLGKG [H4 1-13 Sph G Rme2a G K G G K G L G K G]
peptide microarray binding signal ([1]; peptide region: H4 1-13, peptide modifications: H4S1ph H4R3me2a, binder concentration: 50 nM): 0.00605 ± 0.001 | peptide microarray binding signal ([1]; peptide region: H4 1-13, peptide modifications: H4S1ph H4R3me2a, binder concentration: 500 nM): 0.0165 ± 0.0018 | peptide microarray binding signal ([2]; peptide region: H4 1-13, peptide modifications: H4S1ph H4R3me2a, binder concentration: 10 nM): 0.00334 ± 4.8e-05 | peptide microarray binding signal ([2]; peptide region: H4 1-13, peptide modifications: H4S1ph H4R3me2a, binder concentration: 100 nM): 0.00794 ± 0.0014 | peptide microarray binding signal [3, 13]: 0.00225 ± 0.00023 | peptide microarray binding signal [3, 14]: 0.00194 ± 6.3e-05 | peptide microarray binding signal [4, 13]: 0.000982 ± 4.2e-05 | peptide microarray binding signal [4, 14]: 0.00104 ± 1.1e-05
